Measurements as given in PubChem BioAssay (NCI).
Several values for one entry are separate records, joined by “and”; a condition that tells them apart may be missing. Identical values can stand only once. About 79,000 compounds went through this panel and 15% of them were active in at least one assay; those are over-represented in the sample as a whole. Cut-off read from the data, not from the text of the source: active = growth inhibition above about 70%; inactive = the rest. Where a SMILES comes first, the peptide text is derived from it. [ ]: non-standard residue; d: D form. The star is where a group is joined. Cbz = O=C(OCc1ccccc1)*; Nva = CCC[CH](N)C(=O)O

Key:
[1] = NCI Yeast Anticancer Drug Screen. Data for the rad50 strain (AID 155);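 note: 0% = growth of vehicle-only cultures of the same strain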; conditions: S. cerevisiae rad50 strain growth inhibition, stronger effect = higher value; at 50.0 µM unless noted
Summary of the method: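 A DNA repair-deficient yeast mutant serves as the test organism; compound-induced growth inhibition is calculated against vehicle-treated cells.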

[2] = NCI Yeast Anticancer Drug Screen. Data for the mec2-1 strain (AID 157); conditions: S. cerevisiae mec2-1 strain, stronger effect = higher value; at 50.0 µM unless noted
Summary of the method: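 Growth inhibition is read against vehicle-treated controls after compound exposure of the mec2-1 yeast strain, which is defective in DNA damage repair or cell cycle control.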

[3] = NCI Yeast Anticancer Drug Screen. Data for the sgs1 mgt1 strain (AID 161);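 note: 0% = growth of cultures given vehicle only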; conditions: S. cerevisiae sgs1 mgt1 strain, stronger effect = higher value; at 50.0 µM unless noted
Summary of the method: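 This yeast growth screen uses a strain with defined DNA-repair lesions; compound-treated growth is compared with vehicle-treated growth.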

[4] = NCI Yeast Anticancer Drug Screen. Data for the cln2 rad14 strain (AID 165);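 note: 0% = growth equal to vehicle treated cultures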; conditions: S. cerevisiae cln2 rad14 strain, stronger effect = higher value; at 50.0 µM unless noted
Summary of the method: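 Growth inhibition, relative to vehicle-treated controls, is the read-out. The test organism is a yeast strain with defined genetic alterations, cln2 rad14.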

[5] = NCI Yeast Anticancer Drug Screen. Data for the bub3 strain (AID 167); conditions: S. cerevisiae bub3 mutant strain, stronger effect = higher value; at 50.0 µM unless noted
Summary of the method: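 Inhibition values come from growth of compound-treated mutant yeast normalised to vehicle-treated controls.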

[6] = NCI Yeast Anticancer Drug Screen. Data for the mlh1 rad18 strain (AID 175); conditions: S. cerevisiae mlh1 rad18 strain growth inhibition, stronger effect = higher value; at 50.0 µM unless noted
Summary of the method: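 Cells of a genetically altered yeast strain, deficient in DNA damage repair, were treated with compound. Their growth was then compared with that of vehicle-treated cultures to give inhibition.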

Measured: growth inhibition

C/C=C(/Br)C(=O)O
inactive: [1] -11.6% | [2] -6% | [3] -10.2% | [4] -53.5% | [5] -5.2% | [6] -12.9%

CC(C)(C)OC(=O)CC(NC(=O)OC(C)(C)C)C(=O)NC(C(=O)O)C(O)c1ccccc1 (stereo not given)
inactive: [1] -19.4% | [2] -24.9% | [3] -15.3% | [4] -22.9% | [5] -9.45% | [6] -28.6%

Cc1ccc(N2CC(=O)N3CCCC(C)N3C(=O)C2)cc1 (stereo not given)
inactive: [1] 26% | [2] 8.85% | [3] 14.8% | [4] 15.8% | [5] 7.05% | [6] 10.4%

Nc1nc(Cl)cc(NCCO)n1
inactive: [1] -1.15% and -5.05% | [2] -36.6% and 7% | [3] -39.5% and 20.7% | [4] -7.85% and -0.25% | [5] -21.1% and 4.8% | [6] 1.8% and 43.4%

NC(CSS(=O)(=O)O)=NCCCOCc1ccccc1
inactive: [1] 15.4% | [2] 7% | [3] 12.3% | [4] 10% | [5] 18.6% | [6] -7.2%

C=CCC1(CN(C)C)CC/C(=C\c2cc(OC)c(OC)c(OC)c2)C1=O (stereo not given)
inactive: [1] -8.7% | [2] -3.15% | [3] -26% | [4] -4.65% | [5] -9.85% | [6] 20.2%

CN(C)C1=C(Cl)C(=O)C(=O)c2cccnc21
inactive: [1] 32.3% | [2] -2.9% | [3] 21.4% | [4] 5.2% | [5] -16.4% | [6] 38.4%

O=C1CC(Br)C(c2ccccc2)(c2ccccc2)O1 (stereo not given)
inactive: [1] 32.2% | [2] 9.4% | [3] 33.6% | [4] 46.3% | [5] 14.2% | [6] 32%

O=c1oc(-c2ccc([N+](=O)[O-])cc2Cl)nc2ccccc12
inactive: [1] 13.2% | [2] 23.4% | [3] 31.1% | [4] 2% | [5] 38.6% | [6] 29.9%

O=C(OC1CCC/C=C\CCCC1)c1ccc(Cl)cc1 (stereo not given)
inactive: [1] 1.45% | [2] -4.35% | [3] -16.4% | [4] -2.1% | [5] -1.5% | [6] 2.45%

CCC(c1cccc(C(=O)O)c1)C(C(C)=O)c1ccc(O)cc1 (stereo not given)
inactive: [1] 0.8% | [2] -20.5% | [3] -6.1% | [4] -22.5% | [5] 4% | [6] -5.05%

Cc1onc(-c2ccccc2)c1C(C)(O)c1ccccc1 (stereo not given)
inactive: [1] 12.8% | [2] 11.2% | [3] 16.6% | [4] -17.9% | [5] 18.2% | [6] 5.7%

NC(=O)C(=Cn1c(=S)[nH]c2ccc([N+](=O)[O-])cc21)C(N)=O
inactive: [1] -10% | [2] -40.9% | [3] -9.9% | [4] 11.7% | [5] -22.6% | [6] 31.9%

CCOC(=O)c1ccc(NC2Oc3cc4c(cc3C(c3cc(OC)c(OC)c(OC)c3)C2C)OCO4)cc1 (stereo not given)
inactive: [1] -1.6% | [2] -15.5% | [3] -2.65% | [4] 11.4% | [5] -9.8% | [6] -9.55%

CC(C)(C)C(=O)NC(OC(NC(=O)C(C)(C)C)C(=O)C(C)(C)C)C(=O)C(C)(C)C (stereo not given)
inactive: [1] 4.05% | [2] 6.25% | [3] -21.4% | [4] -0.6% | [5] -0.1% | [6] 21%

O=C(CCC1OCCO1)Nc1cc([N+](=O)[O-])ccc1OCc1ccccc1
inactive: [1] -1.9% | [2] 4.5% | [3] 6.25% | [4] -8.2% | [5] -1.35% | [6] 7.6%

O=C(Nc1ccc2ccccc2c1)c1ccccc1Cl
inactive: [1] 1.65% | [2] -4.4% | [3] 21.9% | [4] -7.15% | [5] 17.1% | [6] 32.3%

CC1(C)C(=O)C=C(c2ccccc2)C1(O)c1ccccc1 (stereo not given)
inactive: [1] -9.45% | [2] -29.9% | [3] 16.9% | [4] 5.35% | [5] 22.4% | [6] -38.5%

Cc1cccc(C(=N)c2ccccc2Cc2cccc3ccccc23)c1C
inactive: [1] 51% | [2] 6.5% | [3] 66% | [4] 17.6% | [5] 68.5% | [6] 37.8%

CC(=O)N(C)c1ccc(NC(=O)C2CCCCC2C(=O)O)cc1 (stereo not given)
inactive: [1] 6.95% | [2] 8.6% | [3] 6.2% | [4] 3.65% | [5] 22.2% | [6] -14.2%

CCCC(NC(=O)OCc1ccccc1)C(=O)NC(CC(C)C)C(N)=O (stereo not given) (Cbz-[Nva]-Leu-NH2; configuration not given here)
inactive: [1] 12.9% | [2] 2.35% | [3] 5% | [4] 22.2% | [5] 6.55% | [6] 5.15%

CC(C)N(C(C)C)S(C)(=O)=O
inactive: [1] -0.3% | [2] -0.5% | [3] -3.9% | [4] -17.8% | [5] 10.3% | [6] 3.1%

CCCCCCCCCCCCC
inactive: [1] -36.4% | [2] -45.8% | [3] -18.2% | [4] 3.7% | [5] -50% | [6] -20.9%

CCOc1ccccc1N=Nc1c(-c2ccccc2)nn(C(=O)CC(=O)Nc2cccc(Cl)c2)c1-c1ccccc1
inactive: [1] 12.6% | [2] -13.9% | [3] 40.9% | [4] 9.2% | [5] 26.2% | [6] 22.2%

Cc1cc2cc3c(=O)[nH]c(=O)[nH]c3nc2cc1C
inactive: [1] -11.7% | [2] 1.65% | [3] -19% | [4] -8.6% | [5] -27.2% | [6] -0.05%

O=C(O)Nc1ccc(I)cc1
inactive: [1] -9.2% | [2] -10.2% | [3] 1.15% | [4] -25.9% | [5] -4.1% | [6] -12.4%

NC(=O)C(O)c1c[nH]c2ccccc12 (stereo not given)
inactive: [1] 3.7% | [2] 1.75% | [3] -1.45% | [4] 6.4% | [5] -15% | [6] 8.2%

CC(=O)N(c1nc2ccccc2s1)N1C(=O)c2ccccc2C1=O
inactive: [1] -18.8% | [2] -33.3% | [3] -17.9% | [4] -2.15% | [5] -40.2% | [6] -20.2%

O=C(CC1C(=O)Nc2ccccc2S1=O)Nc1cc(Cl)ccc1Cl (stereo not given)
inactive: [1] -14.9% | [2] -24.2% | [3] 3.1% | [4] 8.15% | [5] -4.6% | [6] -6.1%

COc1ccc(C(=O)CCC2(C)OCCO2)cc1OC
inactive: [1] 27.3% | [2] 5.8% | [3] 18.9% | [4] 8.4% | [5] 21.9% | [6] 17.5%

CNC(=O)c1n[nH]nc1Sc1c([N+](=O)[O-])ncn1C
inactive: [1] -39% | [2] -43% | [3] -34.1% | [4] -34.2% | [5] -20.6% | [6] -29.4%

CCNc1cccc(C)c1
inactive: [1] 28.9% | [2] -10.7% | [3] -16.2% | [4] -33.8% | [5] 12.8% | [6] 23.1%

COc1cccc(C2c3cc4c(cc3OC(NNS(=O)(=O)c3ccc(C)cc3)C2C)OCO4)c1OC (stereo not given)
inactive: [1] 3.75% | [2] 4.55% | [3] 10.3% | [4] 8.05% | [5] 36.9% | [6] 18.2%

NC(Cc1c[nH]c2ccccc12)C(=O)O (stereo not given)
inactive: [1] 4.2% and -1.1% | [2] -7.9% and -8.7% | [3] -13.2% and 6.55% | [4] 3% and -1.25% | [5] -28.4% and -2.7% | [6] 2.65% and -16.2%

C=C(C)C(C)/C(C)=N/NC(N)=O (stereo not given) (tested in a mixture with another compound)
inactive: [1] 6.85% | [2] 3.3% | [3] -5.75% | [4] 10.4% | [5] 10.6% | [6] -15.8%

Cc1cc2cccc(Cl)c2nc1C(=O)c1ccccc1
inactive: [1] -9.3% | [2] -12.3% | [3] -9.3% | [4] 22.4% | [5] -7.4% | [6] -12.6%

Cc1cc(O)c(C)c(C)c1O
inactive: [1] -4.1% | [2] -12.6% | [3] -6.95% | [4] -12.4% | [5] 4% | [6] 8.85%

Cc1ccc(NC(=O)CC/C(CC(=O)c2ccc(F)cc2)=N\NC(=O)C(=O)NN)cc1C
inactive: [1] -11.3% | [2] -5.2% | [3] -9.55% | [4] -3.3% | [5] -1.7% | [6] -1.25%

Clc1ccccc1NN(Cc1ccncc1)c1ccccc1Cl
inactive: [1] 55.6% | [2] 23.1% | [3] 23.7% | [4] 26.9% | [5] 34.1% | [6] 53.1%

CCC[N+](C)(C)CCC#N
inactive: [1] -4.55% | [2] 10.9% | [3] 4.2% | [4] -14% | [5] 17.1% | [6] 5.25%
